p53null 39C tox: selectivity test: cytotoxicity in p53 null cells, nonpermissive temperature | H1299 p53-null (neo) cells, 39C, ATPlite viability, 24 h | Potency, µM (doses to about 46.1 µM), most hits filed as cytotoxic | hit rate 0.97% among 55,000 | AID 904; note: nearly all actives have a fitted effect of over 50% in size
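ATP-luminescence viability readout (ATPlite, 20 min RT) after 24 hr compound treatment at 39C of H1299-neo or H1299-p53A138V cells; titration up to 46 uM; normalized to DMSO and 100 uM tamoxifen; Hill-fit AC50.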
SKOV3 invasion: inhibitors of ovarian cancer cell adhesion and invasion in omental model; Potency, µM (doses to about 45.8 µM), most hits filed as inhibitors; hit rate 0.1% among 46,000; SKOV3ip1-GFP adhesion/invasion on 3D omental model, fluorescence; note: nearly all actives have a fitted effect of over 65% in size
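Adhesion/invasion was scored as fixed GFP-labeled SKOV3ip1 cell counts (488/509 nm), normalized to DMSO and tomatine controls. Cancer cells in serum-free medium, with four compound doses (0.36-46 umol/L), sat 2 hr at RT then 16 hr at 37 C on a 48 hr fibroblast/mesothelial/ECM culture.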
p53null 32C kill: p53 null cell cytotoxicity, permissive temperature; Potency, µM (highest dose often 46.1 µM), actives largely listed as cytotoxic; H1299-neo p53 null cells, ATP luminescence, 24 h, 32C; hit rate 0.62% among 55,000; AID 903; note: nearly all actives have a fitted effect of over 55% in size
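Luminescent ATP readout gave cell viability of p53-null H1299-neo cells after a 24 h compound exposure at the permissive 32C. Titrations ran up to 46 uM, and AC50s were fitted with the standard Hill equation.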
NTMT1 inhibitor: blocks human N-terminal methyltransferase 1 activity; Potency, µM (highest dose often 114 µM), hits mostly inhibitors; AID 1645870; NTMT1 MTase-Glo SAH luminescence, purified enzyme; hit rate 2.5% among 59,000; note: nearly all actives have a fitted effect of over 65% in size
Target sequence (Q9BV86 whole entry, looked up): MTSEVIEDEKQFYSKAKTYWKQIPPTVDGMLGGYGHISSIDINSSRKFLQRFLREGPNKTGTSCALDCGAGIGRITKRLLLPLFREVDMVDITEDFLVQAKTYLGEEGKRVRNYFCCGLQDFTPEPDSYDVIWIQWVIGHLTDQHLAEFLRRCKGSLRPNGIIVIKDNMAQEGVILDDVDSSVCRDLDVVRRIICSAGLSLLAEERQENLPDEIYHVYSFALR
Hits are given with their value; - = inactive; ? = inconclusive; . = no result shown; ! = a repeat was not active. Shown is part of a subset that was picked to be rich in hits. Calls come from the whole dose curve; as a rule, active = well fitted curve in the direction sought with a large enough effect; inconclusive = small, poorly fitted or top-dose-only effect, or another doubt; inactive = no such curve, though single readings can be large; an effect the other way counts as inactive or inconclusive.

SMILES | p53null 39C tox | SKOV3 invasion | p53null 32C kill | NTMT1 inhibitor
O=C(Cn1ncc2ccccc21)N1CCN(c2cccc(C(F)(F)F)c2)CC1 | - | . | - | .
COc1cc(NC(=O)c2cc(-c3ccc(Cl)c(Cl)c3)on2)cc(OC)c1OC | 25µM | ? | ? | .
COc1cccc(-c2nc3cc(NC(=O)c4ccc(C)c([N+](=O)[O-])c4)ccc3o2)c1 | . | . | . | 79µM
CCOc1ccc(-c2cc(CCCC(=O)NCCc3cc(OC)c(OC)c(OC)c3)no2)cc1 | - | - | ? | -
Cc1ccc(-c2csc(NC(=O)c3ccccc3NS(=O)(=O)c3ccc(C)cc3)n2)cc1 | . | . | . | -
[O-][n+]1ccccc1SSc1cccc[n+]1[O-] | . | . | . | 5µM
CCOc1ccc(CCNC(=O)CCc2c(C)nc3c(c(C)nn3-c3ccccc3)c2C)cc1OCC | - | - | - | 89µM
COc1cc(OC)cc(C(=O)Nc2ccc3c(c2)OCCO3)c1 | 6.3µM | - | 7.9µM | 32µM
CCc1ccc(NC(=O)c2ccc3c(O)c(S(=O)(=O)c4ccccc4)c(=O)[nH]c3c2)cc1 | ? | - | 13µM | -
CCCCC1CCC(CCCC(C)CCC(=O)O)CC1 (stereo not drawn) | - | - | - | 45µM
COc1ccc(C(CC(=O)Nc2ccc(F)c(Cl)c2)N2Cc3ccccc3C2=O)cc1OC (stereo not drawn) | - | - | - | 89µM
Cn1ccc2cc(-c3ccc4ncnc(NCc5ccc6c(c5)OCO6)c4c3)ccc21 | . | . | . | -
Cc1ccccc1Nc1c(-c2ccc(N3CCOCC3)cc2)nc2ccc(Br)cn12 | 10µM | - | ? | -
O=C(Nc1ccccc1C(F)(F)F)N1Cc2ccccc2Oc2ncccc21 | - | - | - | -
Cc1csc(CNc2ncnc3ccc(-c4ccoc4)cc23)c1 | . | . | . | -
COc1cccc(CNc2ccc([S+](=O)([O-])Nc3cc4ccccc4s3)cc2)c1O | . | . | . | -
COc1cccc(-c2ccc(CNc3ccc(N4CCN(C(=O)OC(C)(C)C)CC4)cc3)o2)c1 | . | . | . | -
COc1cc([C@@H]2c3cc4c(cc3[C@@H](O[C@@H]3O[C@@H]5CO[C@@H](c6cccs6)O[C@H]5[C@H](O)[C@H]3O)[C@H]3COC(=O)[C@H]23)OCO4)cc(OC)c1O | . | . | . | -
CC(C)c1ccc(NC(=O)c2cc(S(=O)(=O)NCCc3ccccc3)ccc2F)cc1 | - | - | - | -
Cc1ccc(-c2cc(C(=O)NCc3cnn(C)c3C)c3ccccc3n2)cc1C | 0.79µM | - | ? | -
Cc1ccc(S(=O)(=O)Nc2cccc(C(=O)Nc3nc(-c4ccccc4)cs3)c2Cl)cc1 | . | . | . | -
NS(=O)(=O)c1ccc(Cc2c(-c3cccc(-c4ccccc4)c3)nn(-c3nc(C(=O)O)cs3)c2C2CC2)cc1 | . | . | . | 25µM
CC(=O)c1cc2c(o1)C(=O)c1ccccc1C2=O | . | . | . | -
CC1CCN(c2nc(-c3ccc(C(C)(C)C)cc3)nc3ccccc23)CC1 | 13µM | - | 13µM | -
Cc1ccccc1Nc1c(-c2ccc(N3CCOCC3)cc2)nc2cccc(C)n12 | ? | - | ? | -
SMILES | p53null 39C tox | SKOV3 invasion | p53null 32C kill | NTMT1 inhibitor
CC(C)C[C@@H]1NC(=O)[C@@H](C(C)C)NC(=O)[C@@H]2CCCN2C(=O)[C@@H](CC(=O)O)NC(=O)[C@@H](Cc2c[nH]c3ccccc23)NC1=O | . | . | . | -
O=C(Nc1nc(-c2ccccc2)cs1)c1ccncc1NS(=O)(=O)c1cccc2cccnc12 | . | . | . | 50µM
Cc1c(NC(=O)c2cc(C(N)=O)nc3cc(F)ccc23)c(C(F)(F)F)nn1Cc1ccc(C(C)(C)C)cc1 | . | . | . | -
CN1CCC[C@@H]1c1cccnc1 | . | . | . | 16µM
N#Cc1ccc(-c2ccc(CNc3ccc(N4CCC(C#N)CC4)cc3)o2)cc1 | . | . | . | -
Cc1ccc(/C=C/c2onc(C)c2S(=O)(=O)N2CCC(C(=O)N3CCC(N(C)C(C)C)CC3)CC2)cc1 | 16µM | ? | - | 79µM
CCc1c(C)c2ccc(O)c(CN3CCN(c4ccc(OC)cc4)CC3)c2oc1=O | 10µM | - | ? | .
Clc1cccc(-c2ccc3ncnc(NCc4cccs4)c3c2)c1 | . | . | . | -
COc1cc(OC)c(/C=C/S(=O)(=O)Cc2ccc(OC)c(OP(=O)(O)O)c2)c(OC)c1 | . | . | . | -
C[C@@H](Oc1cc(-n2cnc3ccc(CN4CCN(C)CC4)cc32)sc1C(N)=O)c1ccccc1C(F)(F)F | . | - | . | 8.9µM
Cc1cccc(-n2nnnc2S(C)(=O)=O)c1 | - | ? | 14µM | -
COc1cc(O)ccc1-c1nc2ccc(Br)cn2c1Nc1ccccc1C | 20µM | ? | ? | -
O=S(=O)(Nc1nccs1)c1ccc(NCc2cccc(O)c2)cc1 | . | . | . | -
COc1ccc(C)cc1NC(=O)NCc1cccn1Cc1ccccc1 | - | - | - | 89µM
O=C(Nc1ncc(Cc2ccccc2)s1)c1ccc(-c2cccc([N+](=O)[O-])c2)o1 | . | . | . | -
Cc1cccc(Cn2c(Cc3ccccc3)nc3ccccc32)c1 | 20µM | - | - | -
Cc1ccc(CNC(=O)Cn2c(SCC(=O)Nc3ccc(F)cc3)nc3ccccc32)cc1 | 13µM | - | ? | -
CC(C)c1ccccc1Cc1cc(C(=O)Nc2ccc(S(=O)(=O)c3ccccc3C(C)(C)C)cc2)c(O)c(O)c1O | . | - | . | 71µM!
CC1CCCCN1c1nc(-c2ccc(C(C)(C)C)cc2)nc2ccccc12 (stereo not drawn) | 16µM | - | 13µM | -
Cc1ccc(-n2ncc3c(Nc4cccc(Cl)c4)ncnc32)c(C)c1 | - | 10µM | - | -
COc1cccc(NC(=O)CN(CCc2ccccc2)S(=O)(=O)c2ccc(Cl)cc2)c1 | - | - | - | 2.5µM
OCCN1CCN(CCCN2c3ccccc3Sc3ccc(C(F)(F)F)cc32)CC1 | . | - | . | 32µM!
COC(=O)N/N=C/c1c(C)c(C(=O)c2ccc(F)cc2)n2ccccc12 | . | . | - | .
O=C(NCCc1ccc(OCC(F)(F)F)c(OCC(F)(F)F)c1)c1cc2sccc2n1Cc1ccccc1 | . | . | . | -
Cc1ccc(-c2cc(C(=O)NCc3ccc(S(N)(=O)=O)cc3)c3ccccc3n2)cc1C | . | . | . | -
SMILES | p53null 39C tox | SKOV3 invasion | p53null 32C kill | NTMT1 inhibitor
Cc1ccccc1Nc1c(-c2cccc(O)c2)nc2ccc(Br)cn12 | - | - | - | -
Cc1ccc(NC(=O)c2cccn2-c2nnc(N3CCCCC3)s2)cc1Cl | - | - | - | 79µM
Cc1nn(-c2ccccc2)c2sc(C(=O)Nc3cccc(O)c3)cc12 | 25µM | - | - | -
CCN(CCCNC(=O)c1cc2c(=O)[nH]c3ccc(C)cc3c2s1)Cc1ccccc1 | ? | ? | ? | 50µM
CC1CCCN(CCCNC(=O)c2ccc3c(c2)N(Cc2ccc(Cl)cc2)C(=O)c2ccccc2S3(=O)=O)C1 (stereo not drawn) | 16µM | ? | ? | ?
CCOC(=O)c1nn(-c2ccccc2)c(=O)c2c(N)scc12 | . | . | . | 50µM

Compound activity as filed in PubChem.
